POLI inh = blocks human DNA polymerase iota activity; Q9UNA4; Pol iota fluorescent replication assay, 10 min; Potency, µM (highest dose often 115 µM), most hits filed as inhibitors; 390,000 compounds, 1% hits; AID 588590
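Pol iota at 10 nM preincubated 15 min with compounds at room temperature; reaction started with fluorescent substrate, 50 nM final. Fluorescence read kinetically at 0 and 10 min; buffer-only wells as negative control.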
Pol beta inh-1 = DNA polymerase beta (human) inhibition. 340,000 compounds, 1.3% hits. Pol beta primer extension/strand displacement, fluorescence kinetic. AID 485314. Potency, µM (series often up to 114 µM), usual class: inhibitors
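Kinetic readout of DNA synthesis with strand displacement by Pol beta. Compound and 10 nM enzyme sit 15 min at room temperature; 50 nM substrate starts the reaction, read immediately and at 10 min.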
Pol eta inh-1 = inhibitors of human DNA polymerase eta | recombinant Pol eta, fluorescent DNA replication assay | 390,000 compounds, 1.2% hits | Potency, µM (doses to about 114 µM), most hits filed as inhibitors | Q9Y253
Target sequence (Q9Y253 whole entry, looked up): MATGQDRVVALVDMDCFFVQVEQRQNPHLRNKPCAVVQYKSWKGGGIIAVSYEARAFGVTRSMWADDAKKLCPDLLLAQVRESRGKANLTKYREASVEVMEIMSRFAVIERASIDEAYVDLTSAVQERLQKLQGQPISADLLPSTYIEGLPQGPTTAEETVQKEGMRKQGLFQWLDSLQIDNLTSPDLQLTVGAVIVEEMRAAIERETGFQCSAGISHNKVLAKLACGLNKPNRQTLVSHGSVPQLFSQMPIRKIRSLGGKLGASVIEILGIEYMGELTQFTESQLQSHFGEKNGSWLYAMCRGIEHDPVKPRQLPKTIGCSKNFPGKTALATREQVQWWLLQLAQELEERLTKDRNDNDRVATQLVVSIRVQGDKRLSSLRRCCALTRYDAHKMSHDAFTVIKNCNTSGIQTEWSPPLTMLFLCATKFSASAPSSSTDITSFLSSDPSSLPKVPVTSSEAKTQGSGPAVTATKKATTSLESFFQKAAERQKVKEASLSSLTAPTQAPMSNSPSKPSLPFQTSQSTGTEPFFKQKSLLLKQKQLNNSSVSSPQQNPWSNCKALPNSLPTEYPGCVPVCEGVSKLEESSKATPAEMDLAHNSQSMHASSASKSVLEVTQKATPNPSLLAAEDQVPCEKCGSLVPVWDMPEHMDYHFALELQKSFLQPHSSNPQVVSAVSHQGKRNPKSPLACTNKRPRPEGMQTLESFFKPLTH
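Pol eta at 10 nM preincubated with compounds 15 min at room temperature; reaction started with fluorescent substrate (50 nM final) and read kinetically at 0 and 10 min.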
WRN helicase inh-1 = WRN helicase (human) inhibition; WRN helicase unwinding, fluorescent forked duplex, kinetic; 360,000 compounds, 0.46% hits; Potency, µM (highest dose often 114 µM), usual class: inhibitors; further: nearly all actives have a fitted effect of over 55% in size
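Kinetic fluorescence helicase assay: unwinding of a quenched forked DNA duplex (100 nM final) with 2 mM ATP final raises red fluorescence (525/598 nm). Compounds sat 15 min at room temperature with 20 nM WRN beforehand.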
L3MBTL1 inh-1 = L3MBTL1 (human) inhibition | 230,000 compounds, 0.66% hits | AID 485360 | Potency, µM (doses to about 57.1 µM), hits mostly inhibitors | Q9Y468 | AlphaScreen L3MBTL1–H3K9me1 peptide binding; further: nearly all actives have a fitted effect of over 60% in size
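First, the protein-peptide complex forms for 30 min at room temperature (L3MBTL1 50 nM, biotinylated H3K9me1 peptide 75 nM). Next, compounds are pin-transferred and incubated 30 min. Finally, AlphaScreen beads are added and read after 30 min.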
Pol kappa inh-1 = inhibitors of human DNA polymerase kappa; Q9UBT6; purified Pol kappa, fluorescent DNA synthesis assay, 10 min; Potency, µM (titrated, usually from 107 µM), actives largely listed as inhibitors; 400,000 compounds, 0.53% hits
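10 nM Pol kappa preincubated 15 min at room temperature with compounds, then reaction started with substrate at 50 nM final. Fluorescence read kinetically at 0 and 10 min; buffer-only wells served as negative control.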
Pol beta inh-2 = Inhibitors of human DNA polymerase beta, hit validation; shares compounds with Pol beta inh-1; Potency, µM, usual class: inhibitors; 250 compounds, 87% hits; Pol beta primer extension/strand displacement, fluorescence kinetic; calls by dose curve
Klenow inh = inhibits Klenow fragment polymerase in counter-screen | 250 tested, under 10 active | shares compounds with Pol beta inh-1 | Klenow exo- polymerase counter-screen, fluorescent DNA substrate | AID 540300 | activity change, negative = inhibition, % at 57.1 µM
HIV RT counter = inhibits HIV-1 reverse transcriptase in counter-screen; shares compounds with Pol beta inh-1; HIV-1 RT polymerase activity, counter-screen; activity % (negative = inhibition, positive = activation), % at 57.1 µM; 250 tested, under 10 active; AID 540301
POLB valid = DNA polymerase beta inhibition, radiolabeled validation. shares compounds with Pol beta inh-1. radiolabeled primer extension gel assay, phosphorimager. inhibition, % at 10 µM. 110 compounds, 91% hits. AID 540325;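 active means inhibition at 10 µM of 30% or more; inconclusive means no clear call, values can overlap the other calls; inactive means inhibition at 10 µM under 30%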
L3MBTL1 inh-2 = L3MBTL1 binding inhibition validated | shares compounds with L3MBTL1 inh-1 | L3MBTL1 methyl-lysine binding inhibition, biochemical qHTS | Potency, µM, actives largely listed as inhibitors | 500 compounds, 91% hits | AID 540279; further: nearly all actives have a fitted effect of over 70% in size
AlphaScreen ctr2 = interferes with AlphaScreen signal in L3MBTL1 counterscreen; Potency, µM (highest dose often 57.1 µM), usual class: inhibitors; 500 tested, under 10 active; shares compounds with L3MBTL1 inh-1; AID 602224; AlphaScreen counterscreen, signal inhibition
BAZ2B confirm = inhibits human BAZ2B bromodomain, hit validation; AID 588809; Potency, µM, actives largely listed as inhibitors; 25 compounds, 100% hits; shares compounds with Pol kappa inh-1; AlphaScreen BAZ2B / biotin-H3K14Ac peptide displacement; calls by dose curve
AlphaScreen ctr = counter-screen for BAZ2B inhibitors: AlphaScreen signal interference. shares compounds with Pol kappa inh-1. AlphaScreen biotin-His6 peptide bead counterscreen, signal decrease. Potency, µM (highest dose often 57.1 µM), most hits filed as inhibitors. 25 tested, under 10 active;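 active means clear concentration-dependent signal drop in the bead assay lacking the target, so a primary-screen artifact; inconclusive means weak, partial or single-dose response; inactive means no response, so a real primary hit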
TbPGK inh = blocks T. brucei phosphoglycerate kinase | shares compounds with Pol kappa inh-1 | TbPGK coupled GAPDH assay, Kinase-Glo luminescence | Potency, µM (highest dose often 57.5 µM), usual class: inhibitors | 500 compounds, 79% hits | AID 686980; further: nearly all actives have a fitted effect of over 65% in size
Pol iota confirm = Inhibitors of human DNA polymerase iota, confirmation; shares compounds with Pol kappa inh-1; Pol iota primer extension, TAMRA/BHQ fluorescence; Potency, µM, most hits filed as inhibitors; 1,500 compounds, 77% hits; AID 720496
Pol kappa inh-2 = Pol kappa (human) inhibition, cherry-pick confirmation; 920 compounds, 76% hits; AID 720501; shares compounds with Pol eta inh-1; purified Pol-kappa, fluorescent strand-displacement substrate; Potency, µM, usual class: inhibitors
Pol eta inh-2 = Pol eta (human) inhibition, cherry-pick confirmation; shares compounds with Pol eta inh-1; Pol eta primer extension, TAMRA/BHQ fluorescence, 10 min; 2,600 compounds, 64% hits; Potency, µM, most hits filed as inhibitors
WRN helicase inh-2 = confirmation of human WRN helicase inhibitors; Potency, µM (titrated, usually from 57.1 µM), hits mostly inhibitors; shares compounds with WRN helicase inh-1; 610 compounds, 63% hits; WRN helicase DNA unwinding, fluorescence kinetic; further: nearly all actives have a fitted effect of over 65% in size
TO displacement = binds DNA, flagged in WRN inhibitor counterscreen. shares compounds with WRN helicase inh-1. thiazole orange DNA binding displacement, fluorescence. Potency, µM (doses to about 57.1 µM), actives largely listed as inhibitors. 610 compounds, 10% hits. AID 720499;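 further: drop in dye fluorescence marks compound binding to DNA; nearly all actives have a fitted effect of over 60% in size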
BLM counter = blocks human BLM helicase in WRN counterscreen | shares compounds with WRN helicase inh-1 | Recombinant BLM helicase DNA unwinding, red fluorescence | Potency, µM (top dose mostly 57.1 µM), most hits filed as inhibitors | 610 compounds, 60% hits | AID 720503; further: nearly all actives have a fitted effect of over 60% in size
Numbers stand for hits; 0 = inactive; ? = inconclusive; - = not tested or not shown; [ ] = remark or other dose. Rows were chosen to be rich in hits. Some 2.5% of all compounds tested hit in one or more screens of this group. Unless noted, the call rests on the fitted dose curve; in most records, active means well fitted curve in the direction sought with a large enough effect; inconclusive means small, poorly fitted or top-dose-only effect, or another doubt; inactive means no such curve, though single readings can be large; an effect the other way counts as inactive or inconclusive.

SMILES	POLI inh	Pol beta inh-1	Pol eta inh-1	WRN helicase inh-1	L3MBTL1 inh-1	Pol kappa inh-1	L3MBTL1 inh-2	AlphaScreen ctr2	Pol iota confirm	Pol eta inh-2	others
Cc1cc(/C=C2\C(=O)NC(=O)N(Cc3ccccc3)C2=O)c(C)n1-c1ccc(Cl)c(C(=O)O)c1	8.9µM	3.5µM	1.8µM	28µM	4.5µM	18µM	0.75	0	24	21	TbPGK inh=6.5µM;Pol kappa inh-2=24;WRN helicase inh-2=6.8µM;TO displacement=0;BLM counter=1.9µM
Cc1cc(/C=C2\C(=O)NC(=O)N(Cc3ccco3)C2=O)c(C)n1-c1ccc(C(=O)O)cc1	18µM	?	18µM	?	28µM	?	13	0	19	27
COc1ccc(NC(=O)CN(C)C(=O)c2cc3c(s2)CCC3)cc1	7.1µM	-	3.2µM	40µM	3.2µM	10µM	0.75	0	-	-	BAZ2B confirm=7.9;AlphaScreen ctr=0
CN(C)c1ccc(/C=C2\C(=O)NC(=O)N(Cc3ccc(F)cc3)C2=O)cc1	0	0	0	0	-	0	-	-	-	-
O=C(Cc1ccccc1)Oc1cccc(-n2cnnn2)c1	0	0	0	0	0	0	-	-	-	-
Cc1cc(/C=C2\C(=O)NC(=O)N(Cc3ccccc3Cl)C2=O)c(C)n1-c1ccc(C(=O)O)cc1	8.9µM	16µM	10µM	56µM	28µM	50µM	5.3	0	21	24
CN1CCC(N2CC3CC(C2)c2cccc(=O)n2C3)CC1 (stereo not drawn)	0	0	0	0	40µM	0	27	0	-	-
COc1cc([C@H]2OC[C@H]3[C@@H]2CO[C@@H]3c2cc(OC)c(O[C@@H]3O[C@H](CO)[C@@H](O)[C@H](O)[C@H]3O)c(OC)c2)cc(OC)c1O[C@H]1O[C@@H](CO)[C@H](O)[C@@H](O)[C@@H]1O	0	-	0	0	0	0	-	-	-	-
O=C1NC(=S)N(c2ccc(Cl)cc2)C(=O)/C1=C/N1CCN(C(=O)c2ccco2)CC1	?	0	0	0	0	0	-	-	-	-
CCOc1ccc(N2C(=O)/C(=C/c3ccc(C)o3)C(=O)NC2=S)cc1	8.9µM	28µM	4µM	45µM	22µM	28µM	2.7	0	-	30
C=C(C)C(=O)Nc1cccc(C2=NOC3(C2)C[C@H](C(N)=O)N(C(=O)/C=C/C)C3)c1 (stereo partly drawn)	?	5µM	8.9µM	0	-	?	-	-	?	19	Pol beta inh-2=7.1;Klenow inh=0;HIV RT counter=0;BAZ2B confirm=7.1;AlphaScreen ctr=0
Cc1cc(/C=C2\C(=O)NC(=O)N(c3ccc(F)cc3)C2=O)c(C)n1-c1ccc(C(=O)O)cc1	?	0	?	0[11.6 µM]	?	0	-	-	-	-
C=CCCC1(C2=CCCCC2)C(=O)NC(=O)NC1=O	0	-	0	0	-	0	-	-	-	-
O=C1NCCCCC1(Cl)Cl	0	-	0	0	-	0	-	-	-	-
O=C(COC(=O)c1c2c(nc3ccccc13)/C(=C/c1ccco1)CC2)NC1CCCC1	13µM	3.2µM	3.5µM	32µM	4.5µM	32µM	-	-	13	17	Pol beta inh-2=25;Klenow inh=0;HIV RT counter=0;POLB valid=99;BAZ2B confirm=7.1;AlphaScreen ctr=?;Pol kappa inh-2=12
COc1cc(/C=C2\C(=O)NC(=O)N(c3ccccc3)C2=O)c([N+](=O)[O-])cc1OC	0	0	0	?	0	0	-	-	-	-
CCOc1ccc(NS(=O)(=O)c2ccc(Cl)c(N=Nc3c(O)[nH]c(=S)[nH]c3=O)c2)cc1Br	-	-	20µM	?	-	-	-	-	-	-	TbPGK inh=15µM
O=C1NC(=S)N(C2CC2)C(=O)/C1=C/c1ccc2c(c1)CCN2CCCCl	22µM	20µM	7.9µM	3µM	32µM	40µM	4.2	0	15	19	WRN helicase inh-2=12µM;TO displacement=?;BLM counter=7.6µM
COC(=O)C1=C(c2ccc(F)cc2OCc2ccccc2)C[C@@H]2CC[C@H]1N2C(=O)N1CCOCC1	0	-	0	0	0	0	-	-	-	-
CCOC(=O)c1c(/N=C/c2c(O)n(-c3ccccc3F)c(=S)[nH]c2=O)sc2c1CCCC2	?	0	0	?	-	0	-	-	-	-
O=C1NC(=O)N(Cc2ccc(F)cc2)C(=O)/C1=C\c1ccoc1	14µM	?	22µM	32µM	20µM	25µM	7.5	0	19	30	Pol kappa inh-2=17;WRN helicase inh-2=5.4µM;TO displacement=0;BLM counter=3µM
O=C(O)c1ccccc1NS(=O)(=O)c1cccc(N=Nc2c(O)[nH]c(=S)[nH]c2=O)c1	?	-	0	0	0	0	-	-	-	-
